The source of these data is PubChem BioAssay (NCATS).

Records with an inconclusive call do not appear. Activity calls are given as the source filed them. Calls follow the shape of the dose curve; as a rule, active = well fitted curve in the direction sought with a large enough effect; inconclusive = small, poorly fitted or top-dose-only effect, or another doubt; inactive = no such curve, though single readings can be large; an effect the other way counts as inactive or inconclusive.
% is scaled to controls: 0 for no effect and ±100 for the full control effect.

The test system of one assay is OV90. Kind of assay: Primary qHTS to identify gynecologic anti-cancer compounds using libraries of approved drugs and bioactive compounds (AID 1345084). Also: nearly all actives have a fitted effect of over 55% in size. Also: potency is read from the fitted curve at half-maximal effect. To be noted: Gynecologic cancer cell panel viability, ATPlite luminescence, 48 h; series mostly up to 57.5 µM; activity change, negative = cytotoxicity: at the top concentration. An outline of the steps:
(§1)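 Five-point cytotoxicity, 48 h drug exposure at 37 C, 5% CO2, on cells seeded 16 h beforehand. ATP content read by ATPlite luminescence.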
Consider `Cc1cccc2c1CC[C@H](CN1CCC(c3c(Cl)cccc3Cl)CC1)C[C@@H]2O`, for which the “activity change, negative = cytotoxicity” value is -29.7% (inactive).
Take `COc1ccc(-c2ccc3ncc4c(c3c2)n(-c2ccc(N3CCNCC3)c(C(F)(F)F)c2)c(=O)n4C)cn1`: the Potency is 31600 nM (active).
Still for that read-out and setting: the figure for `CC1(C)CC(=O)c2c(C(F)(F)F)nn(-c3ccc(C(N)=O)c(NC4CCC(O)CC4)c3)c2C1` (stereo not given) is 316 nM (active).
As for `NC1(C(=O)N[C@@H](CCO)c2ccc(Cl)cc2)CCN(c2ncnc3[nH]ccc23)CC1`, the “activity change, negative = cytotoxicity” value is -27.2% (inactive).

A further assay relates to PA-1. Described as above. As to conditions: Gynecologic cancer cell panel viability, ATPlite luminescence, 48 h; series mostly up to 57.5 µM; activity change, negative = cytotoxicity: at the top concentration. An outline of the steps:
as §1
(In general: Cellular ATP, detected with luciferase, serves as a proxy for viable cell number.)
Regarding `Cc1cccc2c1CC[C@H](CN1CCC(c3c(Cl)cccc3Cl)CC1)C[C@@H]2O`, the Potency is 11200 nM (active).
On the same count and under the same terms, the figure for `COc1ccc(-c2ccc3ncc4c(c3c2)n(-c2ccc(N3CCNCC3)c(C(F)(F)F)c2)c(=O)n4C)cn1` is 316 nM (active); for `CC1(C)CC(=O)c2c(C(F)(F)F)nn(-c3ccc(C(N)=O)c(NC4CCC(O)CC4)c3)c2C1` (stereo not given) it is 447 nM (active).

For the next assay, the system named is Tov-21-G. The assay is described as above. To be noted: Gynecologic cancer cell panel viability, ATPlite luminescence, 48 h; series mostly up to 57.5 µM; activity change, negative = cytotoxicity: at the top concentration. The procedure, abridged:
as §1
As to `Fc1ccc(CNc2ncnc3ccc(F)cc23)cc1`, the “activity change, negative = cytotoxicity” value is -0.456% (inactive).
For `CNC1CCC(N(Cc2cccc(-c3ccncc3)c2)C(=O)c2sc3ccccc3c2Cl)CC1` (stereo not given), the “activity change, negative = cytotoxicity” value is -15.7% (inactive).
Regarding `Cc1cccc2c1CC[C@H](CN1CCC(c3c(Cl)cccc3Cl)CC1)C[C@@H]2O`, the “activity change, negative = cytotoxicity” value is -19.1% (inactive).
With `COc1ccc(-c2ccc3ncc4c(c3c2)n(-c2ccc(N3CCNCC3)c(C(F)(F)F)c2)c(=O)n4C)cn1`, the Potency is 35500 nM (active).
For the compound `CC1(C)CC(=O)c2c(C(F)(F)F)nn(-c3ccc(C(N)=O)c(NC4CCC(O)CC4)c3)c2C1` (stereo not given), the Potency is 355 nM (active).
On the same count and under the same terms, the figure for `NC1(C(=O)N[C@@H](CCO)c2ccc(Cl)cc2)CCN(c2ncnc3[nH]ccc23)CC1` is 794 nM (active).

Another assay concerns Tov112D. The assay is described as above. As to conditions: Gynecologic cancer cell panel viability, ATPlite luminescence, 48 h; series mostly up to 57.5 µM; activity change, negative = cytotoxicity: at the top concentration. An outline of the steps: as §1
Consider `Fc1ccc(CNc2ncnc3ccc(F)cc23)cc1`, for which the “activity change, negative = cytotoxicity” value was -15.1% (inactive).
In the case of `CNC1CCC(N(Cc2cccc(-c3ccncc3)c2)C(=O)c2sc3ccccc3c2Cl)CC1` (stereo not given), the “activity change, negative = cytotoxicity” value is -22.5% (inactive).
For the compound `Cc1cccc2c1CC[C@H](CN1CCC(c3c(Cl)cccc3Cl)CC1)C[C@@H]2O`, the “activity change, negative = cytotoxicity” value is -14% (inactive).
Regarding `COc1ccc(-c2ccc3ncc4c(c3c2)n(-c2ccc(N3CCNCC3)c(C(F)(F)F)c2)c(=O)n4C)cn1`, the Potency is 15800 nM (active).
For `NC1(C(=O)N[C@@H](CCO)c2ccc(Cl)cc2)CCN(c2ncnc3[nH]ccc23)CC1`, the “activity change, negative = cytotoxicity” value is -12.8% (inactive).

System in another assay: not listed separately
Kind of assay: Drug repurposing screens with cells derived from glioblastoma tumor samples (AID 1345199). Also: nearly all actives have a fitted effect of over 40% in size. As to conditions: GBM patient neurospheres viability, ATP luminescence, 48 h; at 45.9 µM (top of the series); tumour line B. An outline of the steps:
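Primary testing used CD133+ neurospheres from four GBM patients, seven concentrations, 48 h exposure and ATP-based viability; confirmation added three slower-growing patient lines.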
Consider `CC(C)CN(C[C@@H](O)[C@H](Cc1ccccc1)NC(=O)O[C@H]1CO[C@H]2OCC[C@H]21)S(=O)(=O)c1ccc(N)cc1`, for which the activity, negative = cell killing is -11.9% (inactive).
On the same count and under the same terms, the figure for `CCC(=O)OCC(=O)[C@@]1(OC(=O)CC)[C@@H](C)C[C@@H]2[C@H]3CCC4=CC(=O)C=C[C@]4(C)[C@@]3(F)[C@@H](O)C[C@@]21C` is -4.93% (inactive).
For `COc1cc2c(cc1OC)CC(=O)N(CCCN(C)C[C@H]1Cc3cc(OC)c(OC)cc31)CC2`, the activity, negative = cell killing is -14.4% (inactive).
Turning to `O=C(O)c1nc(=O)[nH]c(=O)[nH]1`, the activity, negative = cell killing was 0.794% (inactive).
Take `N#Cc1c(N(CC(=O)O)CC(=O)O)sc(C(=O)O)c1CC(=O)O`: the activity, negative = cell killing is -0.252% (inactive).
On to `N#CC(c1ccc(Cl)cc1)c1c(Cl)cc(-n2ncc(=O)[nH]c2=O)cc1Cl` (stereo not given), for which the activity, negative = cell killing was -18.3% (inactive).
As to `CCC[C@H](N[C@@H](C)C(=O)N1[C@@H]2CCCC[C@H]2C[C@H]1C(=O)O)C(=O)OCC`, the activity, negative = cell killing was -14% (inactive).
On to `CC(C)(CO)[C@@H](O)C(=O)NCCC(=O)O`, for which the activity, negative = cell killing was 1.18% (inactive).
In the case of `CCCCCCCCCCCCCCCC(=O)O[C@H]1[C@@H](O)[C@@H](O)[C@@H]([C@H](NC(=O)[C@@H]2C[C@@H](CCC)CN2C)[C@H](C)Cl)O[C@@H]1SC`, the activity, negative = cell killing was -20% (inactive).
For `CC[C@H]1OC(=O)[C@H](C)[C@@H](O[C@H]2C[C@@](C)(OC)[C@@H](O)[C@H](C)O2)[C@H](C)[C@@H](O[C@@H]2O[C@H](C)C[C@H](N(C)C)[C@H]2O)[C@](C)(O)C[C@H](C)C(=NOCOCCOC)[C@H](C)[C@@H](O)[C@]1(C)O`, the activity, negative = cell killing is -8.15% (inactive).
In the case of `CN1CC(=O)N2C(Cc3c([nH]c4ccccc34)[C@H]2c2ccc3c(c2)OCO3)C1=O` (stereo not given in full), the activity, negative = cell killing was -5.44% (inactive).
Take `CN1CCN2c3ncccc3Cc3ccccc3C2C1` (stereo not given): the activity, negative = cell killing is -0.787% (inactive).
